According to PubChem BioAssay AID1851 (National Center for Advancing Translational Sciences (NCATS), 2009):
Among all 16,000 compounds or so, about 5,100 (32%) were called active. Roughly 25% stayed inconclusive and do not appear here. Calls follow the shape of the dose curve; as a rule, active = well fitted curve in the direction sought with a large enough effect; inconclusive = small, poorly fitted or top-dose-only effect, or effect the other way; inactive = no such curve, though single readings can be large or run the other way. The list shows a part of the results.

Target: Cytochrome P450 3A4 (Homo sapiens) (UniProt P08684)
Test: Cytochrome panel assay with activity outcomes
Settings: recombinant CYP, pro-luciferin dealkylation, luminescence, p450-cyp3a4; series mostly up to 57.1 µM; activity, negative = inhibition: at the top concentration
% is scaled to controls: 0 for no effect and ±100 for the full control effect.

Sequence of Cytochrome P450 3A4 (Homo sapiens) (P08684 whole entry, looked up): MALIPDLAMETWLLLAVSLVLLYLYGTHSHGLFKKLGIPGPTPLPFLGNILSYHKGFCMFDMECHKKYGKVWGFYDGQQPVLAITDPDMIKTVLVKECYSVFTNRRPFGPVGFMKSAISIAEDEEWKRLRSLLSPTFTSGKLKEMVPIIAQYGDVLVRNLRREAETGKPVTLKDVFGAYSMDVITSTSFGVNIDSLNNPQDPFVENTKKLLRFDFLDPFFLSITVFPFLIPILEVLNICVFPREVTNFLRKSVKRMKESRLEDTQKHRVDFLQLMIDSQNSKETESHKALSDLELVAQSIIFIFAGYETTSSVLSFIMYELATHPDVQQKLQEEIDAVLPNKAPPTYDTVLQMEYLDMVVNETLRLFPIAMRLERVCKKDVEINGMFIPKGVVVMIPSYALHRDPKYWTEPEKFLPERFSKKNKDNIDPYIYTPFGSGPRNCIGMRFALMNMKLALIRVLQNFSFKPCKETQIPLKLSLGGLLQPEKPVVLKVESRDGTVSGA

SMILES | activity, negative = inhibition | AC50
CCOc1ccc(N2C(=O)CN=C2Nc2ccccc2F)cc1 | 3.08% [at 2.29 µM] (inactive) | –
CN(C)C(=O)c1ccc(-c2nccc(N(C)Cc3ccco3)n2)cc1 | 20.6% (inactive) | –
CCCCCCCCCCCCCC(=O)O[C@H](CC(=O)O)C[N+](C)(C)C | -18.2% (inactive) | –
Cc1ccnc(NCn2nnc3ccccc32)c1 | -7.54% (inactive) | –
Cc1ccc(OCC(=O)Nn2cnc3ccccc32)cc1 | – | 7.94 µM (active)
Cc1cc(=O)oc(C)c1C(=O)NCc1ccccn1 | -10.8% (inactive) | –
O=C(O)Cc1ccc2ocnc2c1 | 10.5% (inactive) | –
CCC(=O)NNc1cc(=O)c2c(=O)n(C)c(=O)n(C)c2[nH]1 | 1.3% [at 2.29 µM] (inactive) | –
COCCN(C(=O)C(C)C)c1nnc(-c2ccc(C)cc2)s1 | – | inactive
CCc1nnc(NC(=O)CSc2nc(C3CCCCC3)nc3ccccc23)s1 | – | 2.51 µM (active)
Cc1ccc(S(=O)(=O)ON=C2CCN(S(=O)(=O)c3ccccc3)CC2)cc1 | 9.52% (inactive) | –
COc1ccc(C(=O)N2CC3(CC(c4cccc([N+](=O)[O-])c4)=NO3)C[C@H]2C(=O)NCC(N)=O)cc1 (stereo partly specified) | 15.2% [at 2.29 µM] (inactive) | –
O=S(=O)(C=C(c1ccccc1)c1ccccc1)c1ccccc1 | 3.56% (inactive) | –
CC(C)c1ccc2nc3sc(C(=O)N4CCc5ccccc5C4)c(N)c3cc2c1 | 6.07% [at 2.29 µM] (inactive) | –
CCC/C=C(\CCC)C(NC(=O)Oc1ccc(F)cc1)c1ccc(C(=O)OC)cc1 (stereo unspecified) | – | inactive
COCC(=O)N(C)c1nnc(-c2ccc([N+](=O)[O-])cc2)s1 | -5.26% [at 2.29 µM] (inactive) | –
Cc1c(Nc2cc(N3CCCC(C)C3)c3nonc3c2[N+](=O)[O-])c(=O)n(-c2ccccc2)n1C (stereo unspecified) | -11.2% (inactive) | –
COc1ccccc1CNc1ncncc1-c1cccnc1 | – | 0.794 µM (active)
Cc1ccccc1N1CCN(S(=O)(=O)C[C@@]23CC[C@H](C[C@H]2NC(=O)[C@@H](N)CCS(C)(=O)=O)C3(C)C)CC1 | – | 3.16 µM (active)
COC(=O)c1ccccc1NC(=O)C1CCN(C(=O)c2ccc(OC)cc2)CC1 | – | 6.31 µM (active)
O=S1(=O)[C@H]([C@H]2CC3c4ccccc4C2c2ccccc23)[C@@H](N2CCCCC2)[C@@H]1c1ccccc1 | – | 1 µM (active)
C/C(=N\O)c1cccc[n+]1Cc1ccccc1 | -11.2% [at 11.4 µM] (inactive) | –
Cc1ccc(-c2ccc(=O)n(CC(=O)N3CCN(c4cccc(C)c4)C(C)C3)n2)cc1 (stereo unspecified) | – | 14.1 µM (active)

SMILES | activity, negative = inhibition | AC50
COCC1C2CC[C@H]3C(OCc4ccc(OC)cc4)OC[C@]4(C)[C@H]3C2=C(CN4C(=O)OC(C)(C)C)[C@H](C)C1COC (stereo partly specified) | – | 1.58 µM (active)
COc1ccc(/C=C/C(=O)Oc2cccc(/C=N/NC(=O)COc3c(C)cccc3C)c2)cc1 | 10.5% (inactive) | –
CC1CCC(=NNC(=O)Cc2ccccc2)CC1 (stereo unspecified) | -1.06% [at 2.29 µM] (inactive) | –
CCCC(=O)NCCc1c2n(c3ccc(OC)cc13)Cc1ccccc1-2 | – | 2.51 µM (active)
COc1ccc([C@H](O)c2ccccn2)cc1 | -5.07% [at 11.4 µM] (inactive) | –
O=C(CCCCn1c(=S)[nH]c2ccsc2c1=O)NCc1ccco1 | – | 7.08 µM (active)
Cc1ccc(C(=O)Nc2c(C#N)c(C)c(C)n2Cc2ccccc2)cc1 | – | 10 µM (active)
Cc1cccc(CNc2cc(-c3ccccc3CN(C)C)ncn2)c1 | – | 15.8 µM (active)
CO[C@H]1C[C@@H]2C[C@H](O)C[C@@H](CC(=O)O[C@@H](/C=C\CC(C)C)C[C@@H]3CC[C@H](C)[C@@H](C1)O3)O2 | -7.29% [at 11.4 µM] (inactive) | –
CCCCN(CC)S(=O)(=O)c1ccc(C(=O)Nc2nnc(CSC)o2)cc1 | 2.56% [at 11.4 µM] (inactive) | –
Cc1cc(C(=O)OCC(=O)NCCCN2CCCC2=O)c2ccccc2n1 | -5.65% [at 2.29 µM] (inactive) | –
Cn1c(=O)n2n(c1=O)[C@H]1[C@H](O)[C@H]3O[C@@H]3/C(=N/OC[C@@H](O)COCc3ccco3)[C@@H]1CC2 | -23.8% [at 11.4 µM] (inactive) | –
O=C(O)[C@H]([C@H]1NCCS1)N1Cc2ccccc2C1 | -4.44% [at 11.4 µM] (inactive) | –
O=C(Nc1nc2ccc(F)cc2s1)C1CCCO1 (stereo unspecified) | -18.2% (inactive) | –
CCCOc1ccc(C(=O)CCNc2ccc(C)c(Cl)c2)cc1 | 12.4% [at 2.29 µM] (inactive) | –
c1ccc(Nc2ncnc3ccc(-c4cccnc4)cc23)cc1 | – | 2.51 µM (active)
Cc1ccc(Oc2ccccc2/C=C2\SC(=O)N(C)C2=O)cc1 | – | 14.1 µM (active)
O=C(CSc1nnc(-c2ccccc2)n1-c1ccccc1)c1cccs1 | – | 7.08 µM (active)
Cc1cnc(CNc2ccnc(-c3cccc(C#N)c3)n2)cn1 | – | 12.6 µM (active)
COc1ccc(-c2nc(NC(=O)c3ccccc3)sc2-c2ccc([N+](=O)[O-])cc2)cc1 | 12.5% [at 2.29 µM] (inactive) | –
O=C(NCC1COc2ccccc2O1)C1C2C=CC3(CN(Cc4cccs4)C(=O)C13)O2 (stereo unspecified) | -13.1% [at 2.29 µM] (inactive) | –
COc1cnc(-c2ccccn2)nc1Oc1ccc(Cl)c2ccccc12 | – | 14.1 µM (active)
ON(CCc1ccncc1)Cc1ccccc1 | – | 1 µM (active)
